This passage reports growth results from PubChem BioAssay (NCI).

The panel holds about 83,000 compounds, 20% with a hit somewhere; the sample as a whole holds those more often.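 Values shown are percent growth following 48 h exposure of cells in 96-well plates to a single concentration of compound; below 10 was considered active.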 A number with no mark means an inactive call. Calls of active or inactive are those of the source.

The experiment concerns NCI-H226 lung. Put plainly: NCI-60 one-dose screen, 48 h (100 = growth as untreated, 0 = no growth, -100 = all killed). The settings on record: 10 µM unless noted. Here is the method:
Growth inhibition of the NCI-H226 human Non-Small Cell Lung tumor cell line is measured as a screen for anti-cancer activity. Cells are grown in 96 well plates and exposed to the test compound for 48 hours. Compounds are tested at a single concentration, which is 10^-5 M for most compounds. The reported endpoint is percent growth (GI% or GIPRCNT), where numbers from 0 - 100% represent growth inhibition, and numbers from -100% - 0 represent cell death. For example, a value of 40 represents 60% growth inhibition. A value of 0 means no net growth occurred over the course of the experiment. A value of -40 indicates 40% of cells at the beginning of the experiment died by the end of the experiment. A value of -100 means all cells are dead at the end of the experiment.
NCI-60 Human Tumor Cell Lines Screen was performed using the standard one-dose NCI protocol, which is described in more detail at https://dtp.cancer.gov/discovery_development/nci-60/default.htm.
Compounds with GIPRCNT values below 10 were considered active. Activity score was based on GIPRCNT using the following formula: […]
Score is 0 for GIPRCNT values of 100 or above, 50 for GIPRCNT values of 0, and 100 for GIPRCNT values of -100.
As to `NC(=O)c1c(NC(=O)c2cccc(C(F)(F)F)c2)sc2c1CCC(=O)C2`, the growth was 34.2%.
Consider `Cc1cccc(N2CCC(=O)NC2=S)c1`, for which the growth was 97.3%.
Regarding `O=C1/C(=C/c2ccccn2)NC(=S)N1c1ccccc1Cl`, the growth was 78.3%.
The same measure for `Cc1ncc(C(=O)Nc2ccc(CN3CCN(C)CC3)c(C(F)(F)F)c2)cc1C#Cc1cnc(N)c2ncccc12`: 42.6%.
For the molecule `CCn1cc(CNc2ccc(C(=O)Nc3cc4cc(OC)c(OC)cc4c(C)n3)cc2)cn1`, the growth was 48.7%.
Turning to `Cc1ccc(-c2csc(N(C(=O)N3CCN(c4cc5c(cc4F)c(=O)c(C(=O)O)cn5C4CC4)CC3)c3ccccc3)n2)cc1`, the growth is 7.91% (active).
With `Cc1ccc(N2C(=O)CCC2=O)cc1`, the growth is 105%.
The same measure for `CC1CCN(C(=S)SCC(=O)NC(=O)c2ccccc2)CC1`: 109%.
Regarding `Cc1ccc2nc(/C(C#N)=C(/CCCO)NC(Cc3ccccc3)C(=O)OCc3ccccc3)[nH]c(=O)c2c1` (stereo not given), the growth was 103%.
Turning to `CCCCCN(CCCCC)CC(O)c1cc(C)c2ccc3cc(C(C)C)ccc3c2c1` (stereo not given), the growth was 78.9%.
For `O=C(N/N=C\c1cccc([N+](=O)[O-])c1)N/N=C/c1cccc([N+](=O)[O-])c1`, the growth is 92.4%.
Regarding `O=C1c2cccc3cccc(c23)C(=O)N1C/C=C/c1ccc2c3c(cccc13)C(=O)N(CCO)C2=O`, the growth was 58.3%.
As to `CCO/C=N/C1=C(C#N)C(c2ccc(F)cc2)c2sc3c(F)cccc3c2O1` (stereo not given), the growth is 67.8%.
In the case of `CCNC(=O)Oc1ccc(/C(=C(/C)Cc2ccc(OC)cc2)c2ccc(OCCN3CCCCC3)cc2)cc1`, the growth was 86.5%.
Regarding `O=C1c2ccccc2C(=O)c2c1c(C(=O)NCc1ccccc1)c1ccccn21`, the growth was 100%.
Consider `O=C1NC(=O)/C(=C/c2c(-c3ccccc3)nc3sc(COc4ccccc4)nn23)S1`, for which the growth is 93.5%.
Turning to `COc1cc(/C=C/C(=O)/C=C(O)/C=C/c2ccc(OC(=O)C34CC5CC(CC(C5)C3)C4)c(OC)c2)ccc1OC(=O)C12CC3CC(CC(C3)C1)C2`, the growth is 93.6%.
In the case of `COC(=O)CCC/C=C\C[C@H]1C=CC(=O)/C1=C/C[C@@H](O)C/C=C\CC(F)(F)F`, the growth is -48% (active).
As for `Cc1ccc(/C=C/C(=O)c2ccc(-n3cc(CN4CCN(c5cc6c(cc5F)c(=O)c(C(=O)O)cn6C5CC5)CC4)nn3)cc2)cc1`, the growth was 84.6%.
As to `COC(=O)c1c2c(c(C)[n+]([O-])c1C)C(=O)C(NCc1cccc(Cl)c1)=CC2=O`, the growth was 79.8%.
The same measure for `O=C(Nc1ccc(Br)cc1)C1=NCCCCN1`: 93.1%; for `Fc1cccc(-c2ccc3c(c2)C2(CCNCC2)CN3)c1`: 98%; for `COc1ccc(C(=O)c2cc3c(N)c(C(=O)Nc4ccccc4)sc3nc2C)cc1`: 65.3%.
Regarding `COc1ccc(C#Cc2ccc(=O)oc2-c2cc(OC)c(OC)c(OC)c2)cc1O`, the growth was 71.3%.
In the case of `CC1(C)N=C(N)N=C(N)N1c1cccc(CCc2ccccc2)c1`, the growth is 48.1%.
Regarding `CCN1C(=O)N(CC)C2C1N=C(SCc1ccc(Cl)cc1)N2/N=C/C=C/c1ccccc1OC` (stereo not given), the growth is 75%.
As for `COc1ccc(C2=CN3CC=CC3CC2=O)cc1` (stereo not given), the growth was 98%.
For the molecule `O=c1cc(-c2ccccc2)[nH]c2ncc(-c3ccc(F)cc3)n12`, the growth was 86.6%.
Regarding `O=c1ccc(=O)n(-c2nc(-c3ccc([N+](=O)[O-])cc3)cs2)[nH]1`, the growth is 96.3%.
Take `CC/C=C\CCC/C=C1/C(=O)C=C[C@@H]1C/C=C\CCCC(=O)OC`: the growth was 77%.
Consider `COc1cccc(/C=N/NC(=O)c2ccccc2N2CCCC2)c1O`, for which the growth is 71.7%.
For the molecule `CN1CCN(C(=O)[C@@]2(C)CC[C@]3(C)CC[C@]4(C)C(=CC[C@@H]5[C@@]6(C)CCC(=O)NC(C)(C)[C@@H]6CC[C@]54C)[C@@H]3C2)CC1`, the growth is 68.3%.
In the case of `CC1=C2[C@@H](CC1)[C@]1(C)O[C@@](c3ccccc3)(C[C@H]1OC(=O)CO)[C@H]2OC(=O)/C=C/c1ccccc1`, the growth was 80.8%.
The same measure for `CC1(C)NCCC[C@]2(C)[C@H]3CC[C@H]4[C@H]5[C@H](C(=O)/C=C/c6cccnc6)CCC[C@]5(CO)CC[C@@]4(C)[C@]3(C)CC[C@@H]12`: 96.2%.
As to `C=C1C(=O)O[C@H]2[C@H]1CC/C(COC(=O)/C=C/C(=O)OC/C1=C/CC[C@@]3(C)O[C@H]3[C@H]3OC(=O)C(=C)[C@@H]3CC1)=C\CC[C@@]1(C)O[C@@H]21`, the growth is 80.6%.
As for `C=C1C(=O)O[C@H]2[C@H]1CC/C(COC(=O)c1cc3cc(Cl)ccc3[nH]1)=C\CC[C@@]1(C)O[C@@H]21`, the growth was -64.2% (active).
As to `COc1ccc2c(c1)c(-c1nc(-c3c[nH]c4ncccc34)cs1)cn2CCO`, the growth is 36.5%.
In the case of `O=C(CSc1nnc(-c2cc(-c3ccccc3)nc3ccccc23)n1-c1ccccc1)Nc1ccc(C(=O)/C=C/c2ccc(Cl)cc2)cc1`, the growth was 91.4%.
Take `Cc1cccc2c1C[C@@]1(C2=O)C(c2ccc(C(C)(C)C)cc2)=NOS1=O` (stereo not given in full): the growth was 80.7%.
As for `C/C(Cc1ccc(Cl)cc1)=C(\c1ccc(OCCCN(C)C)cc1)c1ccc(OC(=O)Cc2ccccc2)cc1`, the growth is 110%.
